IDE exosite inh: exo-site inhibitors of human insulin-degrading enzyme; purified IDE, FL-6b probe fluorescence polarization; stronger effect = lower value; z-score at 20 µM; 6.3% of 17,000 active;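 active means z-score of -3 or lower, meaning strong loss of probe binding signal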;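 further: His-tagged human IDE residues 42-1019 made in E. coli with 30 nM FL-6b probe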
Starred values were filed as active, the others as inactive; ! = a repeat was not active. This excerpt belongs to a sample that is enriched for hits.

SMILES	IDE exosite inh
C/C=C/c1ccc([C@@H]2[C@@H](CO)N3C(=O)CN(Cc4ccccc4)C[C@H]23)cc1	1.89
CN(C)C(=O)c1cc2c(c(-c3cccc(/C=C/c4ccccc4)c3)n1)[C@H](CCO)N([S@@](=O)C(C)(C)C)C2	-1.09
C/C=C/c1ccc([C@@H]2[C@@H](CO)N3C(=O)CN(C(=O)c4ccncc4)C[C@@H]23)cc1	1.06
COc1ccc(-c2cn(CC[C@H]3CC[C@H](NC(=O)c4cnccn4)[C@H](CO)O3)nn2)cc1	0.181
COc1ccccc1-c1ccc([C@H]2[C@H](CO)N3CCCCN(C(=O)NC4CCCC4)C[C@@H]23)cc1	-12.3*
COCC(=O)N1CC(=O)N2[C@H](C1)[C@H](c1ccc(C#CCc3ccccc3)cc1)[C@@H]2CO	1.21
COc1ccc2c3c(n(C)c2c1)[C@@H](CO)NCC31CCN(C(=O)Nc2ccc(F)cc2F)CC1	1.56
COc1ccc(-c2ccc([C@@H]3[C@H]4CN(C(=O)c5ccc(F)cc5)CCCCN4[C@H]3CO)cc2)cc1	1.52
CCC(=O)N1CCCCN2[C@H](CO)[C@@H](c3ccc(C#Cc4ccccc4)cc3)[C@@H]2C1	-9.16*
CS(=O)(=O)N1CC(=O)N2[C@H](C1)[C@@H](c1ccc(Br)cc1)[C@@H]2CO	-1.04
O=C(c1cccc(F)c1)N1CC(=O)N2[C@H](C1)[C@@H](c1ccc(-c3ccccc3F)cc1)[C@@H]2CO	-3.92*
COc1ccc(C#Cc2ccc([C@@H]3[C@@H](CO)N4C(=O)CN(C(=O)NC(C)C)C[C@H]34)cc2)cc1	-0.253
C/C=C/c1ccc([C@H]2[C@@H](CO)N(C(=O)CC)[C@H]2CNC(=O)CC)cc1	2.43
O=C(NC1CCCCC1)N1CC(=O)N2[C@@H](CO)[C@H](c3ccc(-c4ccccc4)cc3)[C@@H]2C1	-0.884
CCC(=O)N1[C@H](CO)[C@H](c2ccc(-c3cccc(F)c3)cc2)[C@H]1CNC(C)=O	0.974
C[C@H](O)C#Cc1ccc([C@@H]2[C@H]3CN(S(=O)(=O)Cc4ccccc4)CCCCN3[C@H]2CO)cc1	-0.675
CC(=O)N1CC(=O)N2[C@H](CO)[C@@H](c3ccc(-c4cccc(C(=O)N(C)C)c4)cc3)[C@H]2C1	3.31
CN(C)C(=O)c1ccc(-c2ccc([C@H]3[C@H](CO)N4C(=O)CN(C(=O)C5CC5)C[C@@H]34)cc2)cc1	-0.223
COc1ccc(CNC(=O)C[C@H]2C=C[C@@H](NC(=O)c3cccc(F)c3)[C@@H](CO)O2)cc1	-0.817
O=C(Nc1cccc(F)c1)N1CC(=O)N2[C@H](CO)[C@@H](c3ccc(-c4ccccc4)cc3)[C@H]2C1	0.802
Cc1cccc(-c2ccc([C@@H]3[C@@H](CO)N4C(=O)CN(C(=O)c5cnccn5)C[C@@H]34)cc2)c1	-17.5*
CN(C)C(=O)c1ccc(-c2ccc([C@H]3[C@H](CO)N4C(=O)CN(C(=O)C5CCC5)C[C@@H]34)cc2)cc1	2.64
CCC(=O)N1CCCCN2[C@@H](CO)[C@@H](c3ccc(-c4ccc(F)cc4)cc3)[C@@H]2C1	0.525
Cc1cccc(-c2ccc([C@H]3[C@H](CO)N4CCCCN(Cc5ccncc5)C[C@@H]34)cc2)c1	-3.73*
COc1cccc(-c2ccc([C@@H]3[C@@H](CO)N4C(=O)CN(C(=O)C5CC5)C[C@@H]34)cc2)c1	-14.8*
SMILES	IDE exosite inh
O=C(c1cnccn1)N1CC(=O)N2[C@H](C1)[C@@H](c1ccc(-c3cccc(F)c3)cc1)[C@@H]2CO	-3.97*
COc1cccc(C#Cc2ccc([C@@H]3[C@H](C#N)N(C(=O)C4CC4)[C@H]3CO)cc2)c1	-0.131
C[C@@H]1CN([C@@H](C)CO)C(=O)CCCn2cc(nn2)CO[C@@H]1CN(C)S(=O)(=O)c1cccc(C#N)c1	1.18
O=C(c1ccncc1)N1CC2(C1)[C@H](c1ccccc1)[C@H](CO)N2CC1CC1	-1.03
O=C(Cc1ccccc1)N1CC(=O)N2[C@H](C1)[C@@H](c1ccc(Br)cc1)[C@@H]2CO	-5.06*
O=C(Nc1cccc(F)c1)N1CC(=O)N2[C@H](CO)[C@@H](c3ccc(C#Cc4cccnc4)cc3)[C@H]2C1	0.0538
O=C(Nc1ccccc1)N1CCCCN2[C@H](CO)[C@@H](c3ccc(C#Cc4ccccc4)cc3)[C@H]2C1	3.2
C/C=C/c1ccc([C@@H]2[C@@H](C#N)N(c3ncc(CC)s3)[C@H]2CO)cc1	-1.15
COc1ccc(-c2ccc([C@@H]3[C@H]4CN(C(=O)C5CCOCC5)CC(=O)N4[C@H]3CO)cc2)cc1	-1.54
N#Cc1ccc(-c2ccc(C3[C@@H]4CN(C(=O)C5CCOCC5)C[C@H]3N4)cc2)cc1 (stereo not given in full)	1.95
CCC(=O)N1CCCCN2[C@@H](CO)[C@@H](c3ccc(C#Cc4cccnc4)cc3)[C@@H]2C1	-3.15*
COc1cccc(C#Cc2ccc([C@@H]3[C@H]4CN(C(=O)Cc5cccnc5)CC(=O)N4[C@H]3CO)cc2)c1	-5*
O=C(CC1CC1)N1CC[C@H]2[C@H](CO)Nc3ccc(-c4ccc(F)cc4)cc3[C@H]21	2.13
CCN(C[C@@H]1N[C@@H](CO)[C@H]1c1ccc(-c2cccc(C#N)c2)cc1)C(C)=O	2.53

Screening data from PubChem BioAssay.
